Rows were chosen to be rich in hits. Some 3.2% of all compounds tested hit in one or more screens of this group.
dFosB activator: enhances mouse delta FosB homodimer DNA binding; P13346; purified delta FosB, TAMRA-CDK5 oligo fluorescence polarization; percent of positive-control signal above neutral wells; activation, % at 25 µM; hit rate 0.99% among 340,000; AID 493131;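 active means mean activation above about 17%, with every replicate also reaching it, limit read from the data, passing the limit was not always enough; inconclusive means only one of the two conditions met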
esBAF inh: blocks esBAF chromatin remodeling in mouse ES cells; Bmi1-luciferase knock-in reporter, 24 h; 100% = twice the neutral-well signal; reporter increase, % at 12.5 µM; hit rate 2% among 350,000; AID 602393; in the data active means activation above about 40%; inconclusive means no clear call, values can overlap the other calls;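 further: 0% = median of the plate's neutral control wells and 100% = double that signal; a rise in the Bmi1 reporter signal indicates esBAF inhibition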
Dyrk1A ADPGlo: inhibitors of rat Dyrk1A kinase; Q63470; ADP-Glo luminescence, NFATc1 peptide; inhibition, % at 12.5 µM; hit rate 0.43% among 310,000; AID 504441; in the data active means inhibition above about 50%;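 further: plate controls were vehicle with enzyme for no effect and no enzyme for full effect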
CDK5 p35 inh: CDK5/p35 (human) kinase inhibition; AID 488839; hit rate 0.01% among 330,000; inhibition, % at 10 µM; Recombinant CDK5/p35, ADP-Glo luminescence, 60 min; Q00535+Q15078;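 active means highest replicate inhibition of at least 50% and at least 75% of replicates reaching 50%; inconclusive means only one of the two criteria met; inactive means both criteria failed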;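 further: plate controls were DMSO neutral control for no effect and GW8510 at 10 µM for full effect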
Target sequence (Q00535 whole entry, looked up): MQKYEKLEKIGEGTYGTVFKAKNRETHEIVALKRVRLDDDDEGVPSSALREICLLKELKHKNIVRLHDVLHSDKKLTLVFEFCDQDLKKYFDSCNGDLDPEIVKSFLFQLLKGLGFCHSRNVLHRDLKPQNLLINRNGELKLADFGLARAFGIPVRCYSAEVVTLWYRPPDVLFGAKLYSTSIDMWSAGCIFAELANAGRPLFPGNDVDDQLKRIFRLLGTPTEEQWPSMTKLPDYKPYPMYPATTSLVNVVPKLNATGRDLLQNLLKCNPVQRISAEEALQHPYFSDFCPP
Target sequence (Q15078 whole entry, looked up): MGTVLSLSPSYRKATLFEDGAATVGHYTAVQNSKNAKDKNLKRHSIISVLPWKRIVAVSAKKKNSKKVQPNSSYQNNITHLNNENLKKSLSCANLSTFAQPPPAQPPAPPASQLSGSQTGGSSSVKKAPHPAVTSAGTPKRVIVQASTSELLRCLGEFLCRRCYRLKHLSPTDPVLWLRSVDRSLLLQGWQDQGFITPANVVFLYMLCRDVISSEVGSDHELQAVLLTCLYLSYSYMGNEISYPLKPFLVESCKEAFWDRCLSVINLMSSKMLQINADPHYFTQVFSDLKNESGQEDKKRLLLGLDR
SMARCA2 act: activators of SMARCA2 function | MG213 cells, MMTV-luciferase reporter, dexamethasone, overnight | activation, % at 9.1 µM | AID 652017 | hit rate 1% among 370,000; in the data active means activation above about 7.8%;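 further: 0% = vehicle wells and 100% = reference activator wells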
Rtt109 HAT inh: inhibitors of Candida albicans Rtt109/Vps75 histone acetyltransferase; purified Rtt109/Vps75, ThioGlo CoA-SH fluorescence, 4 h; inhibition, % at 34.9 µM; hit rate 0.16% among 330,000; AID 540336;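 active means inhibition of at least 50% in every replicate; inconclusive means best replicate reaches 50% inhibition but some replicates fall short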
Starred values were filed as active, the others as inactive; ? = inconclusive; . = not tested or not shown.

SMILES	dFosB activator	esBAF inh	Dyrk1A ADPGlo	CDK5 p35 inh	SMARCA2 act	Rtt109 HAT inh
COc1cc(O)c2c(=O)cc(-c3ccccc3)oc2c1	-4.9	50.1*	18.8	3.3	0.1	-3.1
Cc1c(CN2CCC(CO)(CCOc3ccccc3)CC2)[nH]c2c(Cl)cccc12	21.3*	.	-1.5	-1.5	-3.1	27.4
CCc1nnc(N/N=C/c2ccc(O)c(OC)c2)n1N	-6.1	-6.7	-0.7	-1.5	1.1	3.3
COc1ccc(S(=O)(=O)N(C)C[C@@H]2Oc3c(NS(=O)(=O)c4ccc(Cl)cc4)cccc3C(=O)N([C@@H](C)CO)C[C@H]2C)cc1	.	-2.1	.	.	.	.
COc1ccc2nc(C)cc(Nc3ccc(N4CCOCC4)cc3)c2c1	30.2*	0.6	-1.0	0.4	-0.2	-21.8
Cc1csc(C(C#N)C(=O)c2cc3ccccc3o2)n1 (stereo unspecified)	-4.9	46.5*	7.3	-1.1	3.2	-1.1
Nc1c(C(=O)Nc2ccc3c(c2)OCCO3)nnn1Cc1ccc(Br)cc1	-8.7	126.2*	-6.1	-1.4	4.8	-10.9
O=C1CC(c2ccccc2)Oc2cc(O)cc(O)c21 (stereo unspecified)	-6.3	60.3*	26.1	1.0	0.2	2.1
COc1ccccc1C1N(c2cc(Cl)ccc2OC)C(=O)C2CCCN21 (stereo unspecified)	-10.3	-3.4	4.6	-0.8	-1.1	-7.6
COc1cccc(-c2ccc3c(c2)[C@@H]2[C@@H](CCN2S(=O)(=O)c2ccc(F)cc2)[C@H](CO)N3C)c1	.	6.4	.	.	.	.
c1ccc(OCCNc2ccn3nc(-c4ccccc4)cc3n2)cc1	.	53.4*	.	.	-2.4	.
COC(=O)C[C@@H]1CC[C@H]2[C@@H](COC[C@H](O)CN2C(=O)Nc2cccc(F)c2)O1	.	20.2	.	.	.	.
O=C(c1ccc(-c2cccc(C(F)(F)F)c2)o1)N1CCOCC1	-14.4	70.5*	3.1	-0.8	3.6	-1.7
CO[C@H](CN(C)Cc1nccs1)[C@H](C)CN([C@@H](C)CO)S(=O)(=O)c1ccc(C)cc1	.	-2.6	.	.	.	.
Cc1noc(C)c1S(=O)(=O)Nc1ccc2c(c1)C(=O)N([C@@H](C)CO)C[C@@H](C)[C@@H](CN(C)C(=O)CCC(F)(F)F)OCCCC[C@@H](C)O2	.	8.5	.	.	.	.
CCc1ccc(NC(=O)C(=S)NC2CCCCC2)cc1	-0.3	29.7	0.3	1.0	4.5	-4.6
Cc1[nH]n(-c2ccccc2)c(=O)c1N=Nc1ccc2c(c1)OCO2	-6.5	64.4*	-3.9	2.2	-0.6	0.5
COC(=O)C[C@H]1CC[C@H]2[C@@H](COc3ccc(NC(=O)Nc4ccccc4C)cc3C(=O)N2C)O1	.	-0.7	.	.	.	.
O=C(NC(=S)Nc1nc(-c2ccc([N+](=O)[O-])cc2)cs1)c1ccco1	-10.3	53.5*	-2.9	-0.4	2.7	-10.0
Cc1ccc2c(c1)N(C)/C(=C/c1cccc[n+]1C)S2	17.6*	-20.9	-4.2	0.8	-2.9	-8.7
O=C(Nc1ccc(O)c2c(=O)cc(-c3ccccc3Cl)oc12)c1ccccc1Cl	7.2	-8.1	21.5	-0.5	0.1	-11.5
N#Cc1c(SCC(=O)Nc2ccc(Cl)cc2Cl)sc2c(O)cc(=O)[nH]c12	-16.3	-4.3	-8.5	-0.4	7.8*	1.2
COc1ccc2[nH]c(=O)c(CNc3ccccc3)cc2c1	-0.3	85.4*	14.6	1.9	6.7	-8.0
Cc1ccc(NC(=O)CC2=NC(=O)C(CC(=O)Nc3ccccc3C)S2)cc1 (stereo unspecified)	34.1*	14.7	-2.2	-0.2	1.3	-1.3
O=C(CCC1CCCC1)Nc1ccc([N+](=O)[O-])cn1	2.5	58.6*	-4.8	0.5	5.7	-9.8
SMILES	dFosB activator	esBAF inh	Dyrk1A ADPGlo	CDK5 p35 inh	SMARCA2 act	Rtt109 HAT inh
Nc1ccccc1NC1=CC(=O)CC(c2ccco2)C1 (stereo unspecified)	-6.0	14.0	3.2	-1.7	7.9*	17.2
Cc1ccccc1S(=O)(=O)N1CC[C@@H]2[C@@H](CO)Nc3ccc(-c4ccccc4F)cc3[C@@H]21	.	-7.8	.	.	.	.
CO[C@H]1CN(C)C(=O)c2ccc(NC(=O)c3cc(C)on3)cc2OC[C@H](C)N(C(C)=O)C[C@H]1C	.	1.2	.	.	.	.
C/C=C/c1ccc([C@H]2[C@@H](CNC(C)=O)N(C(=O)Cc3cccnc3)[C@H]2CO)cc1	.	2.8	.	.	.	.
COc1cc2c(C#N)c(N3CCN(C)CC3)nc(N)c2c(N)n1	15.4	.	5.9	3.3	0.6	-48.9
COC(=O)C[C@@H]1CC[C@H]2[C@@H](COC[C@H](O)CN2S(=O)(=O)c2cn(C)cn2)O1	.	-0.9	.	.	.	.
CCCCCCCCCn1c2c(c(=N)c3c1CCC3)CCCC2	-12.5	.	3.3	-3.4	.	?
C[C@@H]1CN([C@H](C)CO)C(=O)Cc2cc(NC(=O)CCC(F)(F)F)ccc2O[C@H]1CN(C)Cc1ccc(C(=O)O)cc1	.	1.4	.	.	.	.
COc1cccc(S(=O)(=O)N[C@@H]2CC[C@H](CCNC(=O)Nc3cc(F)ccc3F)O[C@@H]2CO)c1	.	9.9	.	.	.	.
O=C(CCNS(=O)(=O)c1ccc2[nH]c(=O)oc2c1)Nc1cccc(Br)c1	-2.4	-1.8	5.0	-0.1	7.8*	-8.7
COc1ccccc1-n1c(SCC(=O)Nc2ccc(NC(C)=O)cc2)nc2c([nH]c3ccccc32)c1=O	6.6	-1.8	.	-1.4	-0.5	5.7
COC(=O)c1ccc(CN2C(=O)NC3(CCC(C)CC3)C2=O)cc1 (stereo unspecified)	1.5	43.9*	0.4	-1.2	1.0	3.6
COc1ccc(C(=O)Nc2ccc3ccccc3c2)cc1	-2.3	-47.9	7.3	0.8	4.2	1.9
C#CCn1cccc(C(=O)Nc2ccc(OC)cc2)c1=O	2.1	52.7*	-5.7	-1.3	5.1	2.1
CN(CCC#N)C(=O)c1cc2c(s1)-c1ccccc1SC2	-1.4	53.3*	16.4	1.6	4.8	5.7
O=C1C=C(c2cc3ccccc3s2)CCC1	-4.4	73.9*	22.8	-2.8	2.9	12.9
Cc1ccccc1-c1nnc(-c2ccccc2)o1	-15.7	43.1*	-2.5	-0.3	5.8	-12.8
CC(=O)Nc1ccc(NC(=O)CSc2nnnn2-c2ccc3c(c2)OCCO3)cc1	87.2*	-4.9	-7.2	-0.9	-1.1	-2.1
Cc1ccc(S(=O)(=O)N(C)C[C@@H]2OCCCC[C@H](C)Oc3ccc(NC(=O)NC4CCCCC4)cc3C(=O)N([C@H](C)CO)C[C@H]2C)cc1	.	-0.7	.	.	.	.
C[C@@H]1CCCCO[C@@H](CN(C)C)[C@H](C)CN([C@@H](C)CO)C(=O)c2cc(NS(=O)(=O)c3ccccc3)ccc2O1	.	6.5	.	.	.	.
Cc1ccc(NC(=O)NC2CCCCC2)cc1Cl	3.3	85.2*	6.3	-0.4	3.4	2.0
C[C@@H]1CCCCO[C@@H](CN(C)Cc2ccccc2)[C@H](C)CN([C@H](C)CO)C(=O)c2cc(NC(=O)c3ccncc3)ccc2O1	.	1.5	.	.	.	.
Cc1ccccc1C(=O)O/N=C(\N)c1ccccc1	-5.6	40.7	55.1*	11.9	3.6	2.7
O=c1cc(-c2ccccc2)oc2cccc(O)c12	-3.3	45.1*	12.1	2.0	0.5	0.4
CCCCN1C(=S)NC[C@@H]1Cc1cccc2ccccc12	-4.2	59.0*	1.8	-0.1	3.8	-18.9

Assay outcomes (PubChem BioAssay)
